Test results: PubChem BioAssay (NCI)
“And” between values parts separate entries of the source, which are not always exact repeats. Equal entries are not always repeated. The panel holds about 83,000 compounds, 20% with a hit somewhere; the sample as a whole holds those more often.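 The test compound was applied at a single concentration to cells in 96-well plates for 48 hours, and percent growth was recorded.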 Unmarked numbers belong to inactive results. The source made the active and inactive calls. How the source made its calls: active means growth percent below 10; inactive means the rest.

tested on: MDA-MB-468 breast; assay: NCI-60 one-dose screen, 48 h (100 = growth as untreated, 0 = no growth, -100 = all killed); conditions: 10 µM unless noted

SMILES | growth
O=C(Nc1ccc(-n2cc(-c3ccncc3)c(-c3ccc(O)c(Cl)c3)n2)cc1)c1ccc(Cl)c(Cl)c1 | 39.9%
O=C(Nc1cccc(-n2cc(-c3ccncc3)c(-c3ccc(O)c(Cl)c3)n2)c1)c1cc(C(F)(F)F)cc(C(F)(F)F)c1 | 61.6%
COc1cc2c(c(OC)c1OC)CCC(c1cccc(NC(=O)c3cccc(Br)c3)c1)O2 (stereo not given) | 75.2%
COc1ccc(/C(C#N)=C/c2cc(OC)c(OC)c(OC)c2)cc1 | 27.6%
O=C(CC(CC(=O)c1ccccc1)c1ccccc1O)c1ccccc1 | 100%
COc1ccc(-c2ccc(-c3ccc(C(=N)N)cn3)s2)cc1 | 72.6%
O=C(/C=C/c1ccccc1)c1ccccc1O | 64.4%
NNc1c2ccccc2nc2ccccc12 | 16.4%
COC(=O)CCC(=O)C(=O)OC | 52.9% [10 mM]
CCC1CCc2nc3sc(C(=O)Nc4ccccc4C)c(N)c3cc2C1 (stereo not given) | -0.179% (active)
Nc1c2c(nc3ccc(Br)cc13)CC(c1ccccc1)CC2=O (stereo not given) | -4.68% (active)
CC1(C)CC[C@]2(CO)CC[C@]3(C)C(=CC[C@@H]4[C@@]5(C)CCNCC(C)(C)[C@@H]5CC[C@]43C)[C@@H]2C1 | -33.1% (active)
CCCCNc1cc(C(=O)O)cc(S(N)(=O)=O)c1Oc1ccccc1 | 94.1%
N#CC1c2ccccc2C=CN1C(=O)CCCl (stereo not given) | 24.2%
CCCCCCCCCCCCCCCCCCNC(=O)[C@H]1CSC(c2cccs2)N1 (stereo not given in full) | 60.8%
O=C1/C(=C/c2cccc(F)c2)CN(C(=O)C(Cl)Cl)C/C1=C\c1cccc(F)c1 | -47.4% (active)
COC(=O)C(O)c1ccccc1 (stereo not given) | 112%
CCn1c2ccc(/C=N/OCCCN(C)C)cc2c2cc(/C=N/OCCCN(C)C)ccc21 | -66.6% (active)
CCN1C(=O)N(CC)C2C1NN=c1s/c(=C\c3ccc([N+](=O)[O-])cc3)c(=O)n12 (stereo not given) | 7.94% (active)
Cc1ccc2nc(-c3ccc(N=Cc4ccccc4O)cc3)sc2c1 | 86.4%

SMILES | growth
COC(=O)C1Cc2ccccc2CN1C(=O)c1ccc2c(c1)Cc1ccccc1-2 (stereo not given) | 14.5% [50 µM]
CCN(CC)CCCC(C)Nc1nc(-c2ccc(OC)cc2)nc2cc(Cl)ccc12 (stereo not given) | 34.8%
COc1ccc(C2CC(c3ccc(Nc4nc(NCCO)nc(Nc5ccc(Cl)cc5)n4)cc3)=Nc3c(N)nc(N)nc3N2)cc1 (stereo not given) | -23% (active)
COC(=O)[C@H](Cc1cn(C)cn1)NC(=O)[C@@H](NC(=O)Nc1cc(C(F)(F)F)cc(C(F)(F)F)c1)C(C)(C)C | -63.1% [100 µM] (active)
COc1cc([C@@H]2c3cc4c(cc3[C@H](O)[C@H]3COC[C@@H]23)OCO4)cc(OC)c1OC | 58%
CCOC(=O)C(O)C(O)C(=O)OCC (stereo not given) | 102%
CC1CCc2c(sc3nc(SCC(=O)N/N=C/c4ccc(Cl)cc4)n(-c4ccccc4)c(=O)c23)C1 (stereo not given) | 85.6%
Cc1ccc(NC(C(=O)c2ccccc2)c2ccccc2)cc1 (stereo not given) | 8.06% (active)
CCCCCCCCCCCCCCCCN(C(C)c1ccccc1)S(=O)(=O)c1ccc(OC)c(N)c1 (stereo not given) | 119%
Cc1cccc(/C=C2\N=C(c3ccccc3)N(c3ccc(S(N)(=O)=O)cc3)C2=O)c1 | 99.2%
Cc1ccc(OC(=O)c2ccccc2)cc1 | 107%
CCOC(=O)c1[nH]c2c(c1C)-c1[nH]c(=O)c(S(=O)(=O)c3ccccc3)cc1SC2 | 23.9% [100 µM]
CCN1C(=O)N(CC)C2C1NN=c1s/c(=C\c3ccccn3)c(=O)n12 (stereo not given) | -26.9% (active)
N#Cc1cccc(-c2cc(-c3ccc4c(c3)OCCO4)[nH]n2)c1 | 18.6%
Cn1c(SSc2ccc(-c3cccnc3)n2C)ccc1-c1cccnc1 | 72.3% and 93.8%
COc1ccc(-n2c(SCc3cc(OC)c(OC)c(OC)c3)nc3ccc(C)cc3c2=O)cc1 | 46.8%
COc1cc(-c2n/c(=C\c3c(O)[nH]c4ccc(Cl)cc34)cc3c2=Nc2ccccc2-3)ccc1F | -7.14% (active)
C[C@H]1[C@H](C)CC[C@]2(CO)CC[C@]3(C)C(=CC[C@@H]4[C@@]5(C)CCCNC(C)(C)[C@@H]5CC[C@]43C)[C@H]12 | -78.6% (active)
CCSc1nc(Nc2ccc(S(=O)(=O)Nc3ccon3)cc2)c(C#N)c(-c2cccc(Br)c2)n1 | 85.1%
Cn1cc(-c2csc(-c3cn(CCCN4CCOCC4)c4ccc(F)cc34)n2)c2cccnc21 | 49.3%
